HTT-AS promoter: activates huntingtin-antisense promoter activity | HEK293 HTT-AS promoter firefly luciferase reporter, 24 h; response scale: percent change from vehicle, -100% = no light | Potency, µM (series often up to 57.5 µM), for inactives: top-dose activity change, positive = activation, hits mostly activators | 48,000 tested, 0.24% active; further: potency means the concentration at half of the fitted maximal effect; nearly all actives have a fitted effect of over 55% in size
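Firefly luciferase signal from promoter-reporter HEK293 cells was scaled between vehicle (0%) and zero RLU (-100%). Compounds were tested at final concentrations of up to 57.5 uM over 24 h at 37 degrees C. PTC124 at 50 uM final served as control inhibitor.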
GPR32 ag: activates human resolvin D1 receptor GPR32. 48,000 tested, 2.5% active. activation, % at 76.9 µM. CHO-K1 GPR32 beta-arrestin PathHunter luminescence, 90 min; zero percent set by DMSO-only wells. O75388;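 active means activation of at least 60% and not above a set upper limit, about 1 call in 100 departs from these limits; inconclusive means activation of 40% to 60%, or above that upper limit; inactive means activation under 40%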; further: 0% is about no effect
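GPR32 activation in stably transfected CHO-K1 cells, detected as beta-arrestin recruitment by enzyme-fragment complementation. Compound exposure: 90 min, 37 °C.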
NTMT1 inhibitor: inhibitors of human N-terminal methyltransferase NTMT1; NTMT1 MTase-Glo SAH luminescence, purified enzyme; 59,000 tested, 2.5% active; AID 1645870; Q9BV86; Potency, µM (top dose mostly 114 µM), for inactives: top-dose activity change, negative = inhibition, hits mostly inhibitors;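 further: potency means the concentration at half of the fitted maximal effect; plate controls were DMSO vehicle for no effect and no enzyme for full effect; nearly all actives have a fitted effect of over 65% in size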
HTT promoter inh: inhibitors of huntingtin promoter activity | HEK293 HTT promoter firefly luciferase reporter, 24 h | Potency, µM (top dose mostly 57.5 µM), for inactives: top-dose activity change, negative = inhibition, most hits filed as inhibitors | 48,000 tested, 0.93% active | AID 1508623; further: potency means the concentration at half of the fitted maximal effect; nearly all actives have a fitted effect of over 50% in size
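Luminescence was read after Dual-Glo reagent and a 10 min room-temperature incubation. Values were normalized to vehicle (0% activity) and zero RLU (-100% activity). Reporter HEK293 cells had been exposed to compounds (up to 57.5 uM final) for 24 h.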
Sfp PPTase inh: inhibits purified B. subtilis Sfp PPTase; purified Sfp PPTase enzyme activity, qHTS; 230 tested, 78% active; Potency, µM (series often up to 114 µM), inactives show at the top dose activity change, negative = inhibition, most hits filed as inhibitors; shares compounds with NTMT1 inhibitor
Bsub HM489 growth: reduces growth of B. subtilis HM489 strain. shares compounds with NTMT1 inhibitor. AID 540353. B. subtilis HM489 (acpS-) growth, BacTiter-Glo, 5 h. 220 tested, 50% active. Potency, µM (top dose mostly 114 µM), for inactives: top-dose activity change, negative = inhibition, actives largely listed as inhibitors
Sfp PPTase gel: inhibits B. subtilis Sfp PPTase in gel assay; shares compounds with NTMT1 inhibitor; purified Sfp PPTase, gel-based product detection; Potency, µM (top dose mostly 250 µM), for the others: at the top dose activity change, negative = inhibition, most hits filed as inhibitors; 220 tested, 54% active; AID 540355
Sfp gel: confirmation of Bacillus subtilis Sfp PPTase inhibitors. shares compounds with NTMT1 inhibitor. purified Sfp PPTase, gel-based product detection. Potency, µM (series often up to 250 µM), for the others: top-dose activity change, negative = inhibition, hits mostly inhibitors. 45 tested, 90% active. AID 602362
Sfp inh SAR2: inhibitors of Bacillus subtilis Sfp PPTase, SAR round 2; shares compounds with NTMT1 inhibitor; 230 tested, 87% active; AID 602370; Potency, µM (top dose mostly 57.1 µM), without a hit: at the top dose activity change, negative = inhibition, usual class: inhibitors; purified Sfp enzyme, PPTase activity, qHTS
hGST ctr: inhibits hGST A1-1 in Sfp inhibitor counter-screen | Potency, µM (series often up to 114 µM), inactives show at the top dose activity change, negative = inhibition, usual class: inhibitors | 55 tested, under 10 active | shares compounds with NTMT1 inhibitor | hGST A1-1 enzyme activity counter-screen, qHTS
HSD17B4 inh: inhibits human HSD17B4, off-target for HPGD inhibitors | shares compounds with NTMT1 inhibitor | purified HSD17B4, estradiol/NAD+, NADH fluorescence | Potency, µM (top dose mostly 57.1 µM), for the others: at the highest dose activity change, negative = inhibition, hits mostly inhibitors | 230 tested, 10% active | AID 743187
Target sequence (P51659 whole entry, looked up): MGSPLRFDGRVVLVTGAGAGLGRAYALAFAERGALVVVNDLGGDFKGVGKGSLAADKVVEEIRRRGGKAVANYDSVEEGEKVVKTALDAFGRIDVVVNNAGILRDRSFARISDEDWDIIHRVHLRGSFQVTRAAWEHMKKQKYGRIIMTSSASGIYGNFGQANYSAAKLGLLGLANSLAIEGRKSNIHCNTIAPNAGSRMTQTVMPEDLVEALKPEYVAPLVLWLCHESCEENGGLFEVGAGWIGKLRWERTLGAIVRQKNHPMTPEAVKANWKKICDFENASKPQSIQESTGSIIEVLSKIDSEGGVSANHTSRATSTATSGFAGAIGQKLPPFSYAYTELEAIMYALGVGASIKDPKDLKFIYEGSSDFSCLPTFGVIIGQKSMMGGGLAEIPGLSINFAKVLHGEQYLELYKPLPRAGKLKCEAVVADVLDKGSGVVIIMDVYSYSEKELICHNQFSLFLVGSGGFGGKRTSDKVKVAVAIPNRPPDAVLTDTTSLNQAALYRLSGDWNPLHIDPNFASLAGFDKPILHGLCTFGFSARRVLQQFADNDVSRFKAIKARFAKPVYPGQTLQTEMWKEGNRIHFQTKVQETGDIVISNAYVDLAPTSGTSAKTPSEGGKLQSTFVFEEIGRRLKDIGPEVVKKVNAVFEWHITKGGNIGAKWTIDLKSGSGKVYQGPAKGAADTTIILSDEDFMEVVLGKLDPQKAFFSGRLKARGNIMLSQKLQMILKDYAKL
ALDH1A1 counter: inhibits human ALDH1A1, off-target for HPGD inhibitors. shares compounds with NTMT1 inhibitor. recombinant ALDH1A1, NADH fluorescence, propionaldehyde/NAD+. Potency, µM (highest dose often 57.1 µM), inactives show at the top dose activity change, negative = inhibition, usual class: inhibitors. 230 tested, 93% active
Starred values were filed as active, the others as inactive; u = inconclusive; x = not tested or not shown; ! = a repeat was not active; [ ] = another dose, or the depositor's remark. An excerpt weighted towards active compounds, which were near 4.6% of everything screened. Unless noted, the call rests on the fitted dose curve; in most records, active means well fitted curve in the direction sought with a large enough effect; inconclusive means small, poorly fitted or top-dose-only effect, or another doubt; inactive means no such curve, though single readings can be large; an effect the other way counts as inactive or inconclusive.

SMILES	HTT-AS promoter	GPR32 ag	NTMT1 inhibitor	HTT promoter inh	Sfp PPTase inh	Bsub HM489 growth	Sfp PPTase gel	Sfp inh SAR2	HSD17B4 inh	ALDH1A1 counter	others
Cc1ccnc(NC(=S)N2CCCN(c3cccc(C(F)(F)F)c3)CC2)c1	x	x	u	x	4.7µM*	7.4µM*	1.3µM*	1.6µM*	-9%	1.7µM*	Sfp gel=1.9µM*;hGST ctr=u
OC[C@H]1O[C@@H](OCc2ccccc2)[C@H](O[C@@H]2OC[C@@H](O)[C@H](O)[C@H]2O)[C@@H](O)[C@@H]1O	x	x	-3%[29.8 µM]	x	x	x	x	x	x	x
OCc1ccnc(NC(=S)N2CCN(c3cccc(C(F)(F)F)c3)CC2)c1	x	x	-1%	x	59µM*	53µM*	37%	32µM*	-21%	24µM*
COc1cc2c(C(=O)N3CCN(c4cccc(C(F)(F)F)c4)CC3)cn(CC(C)C)c(=O)c2cc1OC	-41%	-29	1%	u	x	x	x	x	x	x
CC(C)c1ccccc1-c1nc(NCc2ccc(-c3cccnc3)cc2)c2ccccc2n1	x	x	18%	x	x	x	x	x	x	x
CCOc1ccc(CCNC(=O)c2cc3sccc3n2Cc2ccncc2)cc1OCC	x	x	6%	x	x	x	x	x	x	x
CCn1c(=O)n([C@H]2CCCN(c3nccc(-c4cc5ccccc5o4)n3)C2)c2ccccc21	x	x	3%[57.5 µM]	x	x	x	x	x	x	x
Cc1ccnc(NC(=S)N2CCC(Nc3cccc(C(F)(F)F)c3)CC2)c1	x	x	-17%	x	1.9µM*	12µM*	0.4µM*	1µM*	2%	4.8µM*
CC(=O)Nc1sc2c(c1C#N)CCN(C(C)C)C2	x	x	9%	x	x	x	x	x	x	x
CNC(=O)C1=C(C)NC(Nc2nc3ccccc3o2)=NC1c1nn(C)cc1Cl (stereo not given)	x	x	14%	x	x	x	x	x	x	x
CCN(CC)Cc1cccc(/C=C/c2nc3ccc(F)cc3c(=O)n2-c2ccccc2Cl)n1	x	x	2%[57.5 µM]	x	x	x	x	x	x	x
COc1cccc(CNc2ccc(S(=O)(=O)Nc3nccs3)cc2)c1	x	x	-11%	x	x	x	x	x	x	x
Cc1ccc(-n2c(C)cc(-c3nnc4n3CCCCC4)c2C)cc1	x	x	3%	x	x	x	x	x	7%	u
C=C1CCC2C(C)(C)CC(O)CC2(C)C1CCC(C)CC(=O)O (stereo not given)	x	x	6%[29.8 µM]	x	x	x	x	x	x	x
Cn1nnc2c(N3CCN(c4cccc(C(F)(F)F)c4)CC3)ncnc21	-22%	-4	4%	u	x	x	x	x	x	x
COc1ccc([S+](=O)([O-])Nc2ccc(-c3nc4ccccc4[nH]3)cc2)cc1OC	x	x	16%	x	x	x	x	x	x	x
COc1cc2ncnc(Nc3ccc(F)c(Cl)c3)c2cc1NC(=O)C=CCN1CCCCC1	-21%	x	-28%[57.5 µM]	-1%	x	x	x	x	x	x
Cc1ccnc(NC(=S)N[C@H]2CCN(c3cccc(C(F)(F)F)c3)C2)c1	x	x	8%[57.5 µM]	x	-3%	u	u	u	0%	22µM*
Cc1cc(C)nc(NC(=S)N2CCN(c3cnc4nccn4c3)CC2)c1	x	x	u	x	19µM*	u	-54%	18µM*	u	-154%
CC(Nc1nc(-c2ccccc2C(F)(F)F)nc2ccccc12)c1ccc(-c2ccncc2)cc1 (stereo not given)	x	x	4%[57.5 µM]	x	x	x	x	x	x	x
COc1ccc(-c2noc(COc3ccc(C)cc3C)n2)cc1OC	0%	-23	9%	-24%	x	x	x	x	x	x
Cc1oc2c(c(C)cc3oc(=O)c(CC(=O)NCc4ccccc4)c(C)c32)c1C	-11%	-3	-15%	0%	x	x	x	x	x	x
CCC1=CC2CN(C1)Cc1c([nH]c3ccccc13)[C@@](C(=O)OC)(c1cc3c(cc1OC)N(C)[C@H]1[C@@](O)(C(=O)OC)[C@H](OC(C)=O)[C@]4(CC)C=CCN5CC[C@]31[C@@H]54)C2 (stereo not given in full)	x	x	-1%[29.8 µM]	x	x	x	x	x	x	x
FC(F)(F)c1cccc(N2CCN(C(=S)Nc3ncnc4ccccc34)CC2)c1	x	x	u	x	u	5.9µM*	u	9.1µM*	u	6.8µM*
Cc1cc(C)nc(NC(=S)N2CCN(c3ccccn3)CC2)c1	x	x	u	x	3.7µM*!	u	32µM*!	16µM*	-21%	27µM*
SMILES	HTT-AS promoter	GPR32 ag	NTMT1 inhibitor	HTT promoter inh	Sfp PPTase inh	Bsub HM489 growth	Sfp PPTase gel	Sfp inh SAR2	HSD17B4 inh	ALDH1A1 counter	others
N#Cc1ccc(-c2ccc(NC(=O)Nc3ccc(-c4ccnc5nc[nH]c45)cc3)cc2)cc1	x	x	-1%[57.5 µM]	x	x	x	x	x	x	x
Cc1cc(C)nc(NC(=S)N2CCN(c3ncccc3C#N)CC2)c1	x	x	u	x	0.58µM*	u	u	1.2µM*	-29%	22µM*	hGST ctr=u
CCN(C)S(=O)(=O)Nc1ccc(F)c(C(=O)c2c[nH]c3ncc(-c4cnc(C5CC5)nc4)cc23)c1F	x	x	1%	x	x	x	x	x	x	x
Cc1cc(C)nc(NC(=S)N2CCN(c3noc4ccccc34)CC2)c1	x	x	u	x	3.3µM*	u	-67%	2.9µM*	-18%	17µM*
Cc1ccnc(NC(=S)N2CCN(c3cccc(C(F)(F)F)c3)C2)c1	x	x	-11%[57.5 µM]	x	3%	-28%	u	0.81µM*	-8%	22µM*
Cc1ccnc(NC(=S)N2CCN(c3cccc(C(F)(F)F)c3)CC2)c1	x	x	x	x	4.7µM*	12µM*	0.32µM*!	0.65µM*	-25%	7.6µM*	Sfp gel=4.3µM*;hGST ctr=-3%

From PubChem BioAssay
